uPA surface inh: cell surface uPA generation inhibition | AID 540303 | 330,000 compounds, 0.31% hits | Potency, µM (top dose mostly 38.3 µM), actives largely listed as inhibitors | cell surface uPA generation assay, qHTS; active = well fitted inhibition curve with a large enough effect; inconclusive = small, poorly fitted or top-dose-only effect; inactive = no such curve, though single readings can be large or run the other way; tested in mouse RAW 264.7 cells; also: nearly all actives have a fitted effect of over 55% in size
CCT modulator: modulators of cytosolic chaperonin (CCT/TRiC) activity. purified chaperonin ATPase assay, HTRF ADP detection, 30 min. activity change, % (no concentration beside the values), hits read low. 360,000 compounds, 0.3% hits; in the data active = activity change below about -30%
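ATPase activity: ADP formed was measured by HTRF Transcreener (665/615 nm ratio) after 30 min at 37 deg C with 10 uM ATP. Compounds screened at one 76 uM concentration against 40 or 20 nM TRiC in Tris pH 7.4/KCl/MgCl2/DTT buffer.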
HEK293 tox: cytotoxicity counter-screen for GLP-1 receptor inverse agonists; HEK293 cAMP-luciferase reporter cells, luminescence, 24 h; Potency, µM (top dose mostly 38.3 µM), most hits filed as inhibitors; 410,000 compounds, 0.13% hits;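 also: loss of luciferase light is scored as toxicity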
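Step one: seed cells (200 cells/uL, DMEM with 10% Nu serum, 1% pen-strep). Step two: 12-hour incubation at 37 deg C. Step three: pin 23 nL compound, incubate 24 hr. Step four: add luciferase reagent, read luminescence 12 min later.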
GLP-1R inv ag: GLP-1 receptor (human) inverse agonism. HEK293 GLP-1R CRE-luciferase, luminescence, 24 h; GLP-1R form is constitutively active. Potency, µM (top dose mostly 38.3 µM), most hits filed as inhibitors. 410,000 compounds, 1.6% hits; also: nearly all actives have a fitted effect of over 55% in size
Target sequence (P43220 whole entry, looked up): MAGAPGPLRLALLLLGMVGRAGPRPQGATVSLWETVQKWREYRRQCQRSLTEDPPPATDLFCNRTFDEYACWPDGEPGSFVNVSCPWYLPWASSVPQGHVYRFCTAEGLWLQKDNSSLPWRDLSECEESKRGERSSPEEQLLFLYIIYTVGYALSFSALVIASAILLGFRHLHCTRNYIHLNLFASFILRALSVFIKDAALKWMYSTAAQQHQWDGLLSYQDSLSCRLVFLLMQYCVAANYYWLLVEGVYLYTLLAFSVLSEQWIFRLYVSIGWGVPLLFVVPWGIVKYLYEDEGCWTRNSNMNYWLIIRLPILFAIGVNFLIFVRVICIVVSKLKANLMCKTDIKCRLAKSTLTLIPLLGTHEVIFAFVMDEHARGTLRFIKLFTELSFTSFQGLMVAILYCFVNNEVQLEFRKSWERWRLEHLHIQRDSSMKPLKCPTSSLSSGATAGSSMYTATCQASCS
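Luminescence readout: a drop in cAMP-driven luciferase signal flags inverse agonism at a constitutively active GLP-1R stably expressed in HEK293. Compound exposure lasted 24 hr at 37 deg C, 5% CO2.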
MmCpn inh: blocks the Methanococcus maripaludis chaperonin Mm-Cpn; 330,000 compounds, 0.031% hits; purified Mm-Cpn ATPase, ADP Transcreener TR-FRET; Potency, µM (series often up to 76.9 µM), actives largely listed as inhibitors; also: nearly all actives have a fitted effect of over 80% in size
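ATP (10 uM final) was added to archaeal chaperonin (25 nM final) after 10 min exposure to test compound at 37°C; after 30 min further incubation, ADP was detected by competitive TR-FRET.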
GLP1R ag: agonists of human GLP-1 receptor; P43220; HEK293 GLP-1R CRE-luciferase, luminescence, 4-6 h; cells express a hypersensitive GLP-1R form; Potency, µM (series often up to 45.6 µM), usual class: activators; 380,000 compounds, 0.007% hits
Numbers stand for hits; 0 = inactive; ? = inconclusive; - = no result given; [ ] = another dose, or the depositor's remark. Rows were chosen to be rich in hits. Some 2.2% of all compounds tested hit in one or more screens of this group. Unless noted, calls follow the shape of the dose curve; as a rule, active = well fitted curve in the direction sought with a large enough effect; inconclusive = small, poorly fitted or top-dose-only effect, or another doubt; inactive = no such curve, though single readings can be large; an effect the other way counts as inactive or inconclusive.

SMILES	uPA surface inh	CCT modulator	HEK293 tox	GLP-1R inv ag	MmCpn inh	GLP1R ag
CCOC1(/N=C(\C)NS(=O)(=O)c2ccc(Cl)cc2)C(C)=CC(=O)C=C1C	0	-70.5	0	0	0	0
Fc1ccccc1C1CCN(Cc2nc(CC3CC3)no2)C1 (stereo not drawn)	0	0	0	?	0	0
O=c1c2c(nc(NCCO)n1CC1CCCCC1)-c1ccccc1CC21CCCC1	0	0	?	4µM	0	0
COc1ccccc1CNC(=O)CSc1nc(=O)[nH]c2c1CCC2	-	-	0	0	-	-
O=S1(=O)c2ccc(Br)cc2N2CCC[C@H]2CN1Cc1ccccc1	?	0	?	4µM	0	0
Cc1ccc(-n2nnc(-c3cccnc3)n2)cc1	?	0	0	0	-	0
O=C(Cn1cc(C(=O)C2CC2)c2ccccc21)NCc1ccc2c(c1)OCO2	0	0	0	6.3µM	0	0
O=C(c1cccc(NS(=O)(=O)c2ccc(F)c(F)c2)c1)N1CCN(C(c2ccccc2)c2ccccc2)CC1	0	0	0	4µM	0	0
COc1ccccc1Cc1c(C2CCCCC2)nc2ccc(Cl)cn12	-	0	?	3.5µM	-	0
c1ccc(-c2csc(Nc3ccccn3)n2)cc1	0	0	0	10µM	0	0
CN(C)c1ccc(CNC(=O)C2CCN(c3nnc(-n4cccc4)s3)CC2)cc1	-	-	0	0	-	0
O=C(CSc1n[nH]c(-c2ccccn2)n1)Nc1ccccc1F	0	0	?	11µM	0	0
O=C(Cn1cnnn1)N[C@@H]1C(=O)N2C(C(=O)O)=C(CSc3nncs3)CS[C@H]12	-	-	-	-	-	0
Cn1cc(S(=O)(=O)N2CCc3ccccc32)cc1C(=O)Nc1ccc(C(F)(F)F)cc1	-	-	0	?	-	-
CC(O)C1CCC2C3CCC4CC(O)CCC4(C)C3CCC12C (stereo not drawn)	-	-	-	-	-	0
COC(=O)CSCc1nc2ccccc2[nH]c1=O	0	-33	0	0	0	0
Cc1cc(C(c2ccc(C)o2)c2ccc(C)o2)c(O)c([N+](=O)[O-])c1	0	0	0	10µM	0	0
COc1ccc(C(CC(=O)NCc2ccccc2)N2Cc3ccccc3C2=O)cc1 (stereo not drawn)	-	-	0	0	-	-
Cc1ccc(NC(=S)N2CCC(c3ccc(C)cc3)C2)cc1 (stereo not drawn)	0	0	0	?	0	0
CC(C)c1ccc(OCC(=O)NC2CCCC2)cc1	0	0	0	?	0	0
COCCn1c(C)cc(C(=O)COC(=O)c2cccc(O)c2)c1C	?	0	0	0.89µM	0	0
CNc1nc(N)c(C(=O)C23CC4CC(CC(C4)C2)C3)s1	0	0	0	5.6µM	0	0
CCC(C)N(C)Cc1cccc(C2(O)CCN(S(=O)(=O)c3ccc(F)c(C)c3)CC2)c1 (stereo not drawn)	0	0	?	2.5µM	0	0
CN(Cc1ccc(Cl)c(Cl)c1)C(=O)c1cccc(S(=O)(=O)N2CCN(Cc3ccccc3)CC2)c1	?	0	0	11µM	0	0
Cc1c(-c2nc(-c3ccc4c(c3)OCO4)no2)nnn1-c1ccc(C(C)C)cc1	-	-	0	0	-	-
SMILES	uPA surface inh	CCT modulator	HEK293 tox	GLP-1R inv ag	MmCpn inh	GLP1R ag
NC(N)=N/N=C/c1cccc(Cl)c1Cl	0	0	?	10µM	0[15.4 µM]	0
CCC(C)NCC(=O)Nc1cc(S(=O)(=O)N(CC)c2ccccc2)ccc1Cl (stereo not drawn)	0	0	0	?	0	0
CCOc1cc(CNCc2ccncc2)cc(Br)c1OCc1ccc(F)cc1	-	0	0	10µM	0	0
COc1ccc(C=O)cc1Cn1ccnc1	0	0	0	0	0	0
CCOc1ccc(NC(=O)C2CCCN(c3nn4cc(-c5ccc(OC)cc5)nc4s3)C2)cc1 (stereo not drawn)	-	-	0	0	-	-
CNC(=O)C1(c2ccccc2)CCCCC1	-	0	0	0	-	0
CSc1ccc(/C=C/C(=O)NC(=O)c2ccccc2O)cc1	11µM	0	0	0	0	0
C/C=C/c1ccc(OCC(O)CN2CCCCC2CC)c(OC)c1 (stereo not drawn)	0	0	0	13µM	0	0
COc1ccc([C@]23Cc4cc(C#N)ccc4C(O2)c2c(cc(C)n(-c4ccccc4)c2=O)O3)cc1	-	-	-	-	0[15.4 µM]	-
CCOc1ccccc1NC(=O)c1cc(S(=O)(=O)NCc2ccco2)ccc1F	0	-67	0	0	0	0
Cc1ccc(-n2nnc(-c3nccn3C)n2)cc1	3.2µM	0	0	?	-	0
O=c1cc2c(nn1Cc1ccc(Cl)cc1Cl)-c1ccccc1CC2	0	0	0	?	0	0
COc1ccc(NC(=O)C(NC(=O)/C=C\c2ccc3c(c2)OCO3)c2ccc(C)cc2)cc1 (stereo not drawn)	-	-	0	0	-	-
CCN(CC)C(=O)c1sc2c(c1C)c(=O)n(Cc1ccccc1)c(=O)n2Cc1ccc(Cl)cc1	-	-	0	?	-	-
Cc1ccc(CNCc2c(C(=O)O)n(Cc3ccc(C)cc3)c3cc(C)ccc23)cc1	-	-	?	?	-	0
CCc1noc(-c2ccc(N3CCCCC3)c([N+](=O)[O-])c2)n1	-	-	0	0	-	-
Cc1nn(-c2ccccc2)c(Cl)c1C1C(C#N)=C(N)OC2=C1C(=O)CC(C)(C)C2 (stereo not drawn)	0	0	?	?	0	0
Cc1ccc(-c2nnc(SCC(=O)NC3CCCc4ccccc43)n2N)cc1 (stereo not drawn)	0	0	0	?	0	0
COc1ccc(C(=O)C[n+]2ccc3c(c2)nc(-c2ccccc2)n3C)cc1	0	-36	0	0	0	0
CCc1nc2c(cnn2-c2ccc(Cl)cc2)c(=O)n1-c1ccc(OC)cc1	0	0	0	11µM	0	0
CCOc1ccc(C(=O)c2cn(CC(=O)Nc3ccc(C)c(C)c3)c3ccc(OCC)cc3c2=O)cc1	-	-	0	0	-	0
COCCNC(=S)N/N=C(\C)CCc1ccc2c(c1)OCO2	0	0	?	?	0	0
CC[C@@]12C(=O)N(c3cccc(Br)c3)C(=O)N1[C@H](c1ccc(F)cc1)[C@@H]1C(=O)N(C3CCCCC3)C(=O)[C@@H]12	0	0	0	8.9µM	0	0
NC(=O)C1CCN(c2nc(-c3cccc4ccccc34)cs2)CC1	-	-	-	-	0	-
Cc1cccc(NCc2nc3ccccc3n2CCOc2ccccc2C)c1	-	-	0	?	-	-
Cc1c(C(=O)NCc2ccccc2Cl)sc2nc[nH]c(=O)c12	-	-	0	0	-	-
O=C(CCS(=O)(=O)c1ccc(F)cc1)Nc1nnc(-c2cccs2)o1	10µM	0	0	0	0	0
Cc1c(C(=O)OCC(=O)N2CCCC(C)C2)oc2ccccc12 (stereo not drawn)	0	0	0	10µM	0	0
Cn1c(=O)c2c(ncn2Cc2ccc(Cl)cc2)n(C)c1=O	0	0	0	0	0	0

Compound activity as filed in PubChem.
